# PubChem BioAssay (NCATS)
# Several values for one entry are separate records, joined by “and”; a condition that tells them apart may be missing. Equal values may be shown once. Results filed as inconclusive are left out. A call without a number means that no potency is given here. Activity calls are given as the source filed them. Unless noted, the call rests on the fitted dose curve; in most records, active means well fitted curve in the direction sought with a large enough effect; inconclusive means small, poorly fitted or top-dose-only effect, or another doubt; inactive means no such curve, though single readings can be large; an effect the other way counts as inactive or inconclusive.
# Legend:
# [1] = target: Alpha-galactosidase A (Homo sapiens) (UniProt P06280); assay: Counterscreen for Glucocerebrosidase Inhibitors: qHTS Assay for Human alpha-Galactosidase at pH 4.5 (AID 992)
# Sequence of Alpha-galactosidase A (Homo sapiens) (P06280 whole entry, looked up): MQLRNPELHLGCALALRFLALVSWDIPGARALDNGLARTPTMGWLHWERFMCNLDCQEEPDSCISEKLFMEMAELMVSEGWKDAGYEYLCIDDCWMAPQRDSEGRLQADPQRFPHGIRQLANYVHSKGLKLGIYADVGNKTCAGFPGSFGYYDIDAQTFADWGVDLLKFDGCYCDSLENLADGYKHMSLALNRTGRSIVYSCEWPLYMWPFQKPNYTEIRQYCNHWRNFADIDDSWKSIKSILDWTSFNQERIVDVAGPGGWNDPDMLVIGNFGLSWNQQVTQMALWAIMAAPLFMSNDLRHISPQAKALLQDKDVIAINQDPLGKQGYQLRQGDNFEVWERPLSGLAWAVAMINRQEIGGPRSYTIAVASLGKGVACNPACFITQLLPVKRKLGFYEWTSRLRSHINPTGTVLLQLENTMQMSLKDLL
# Outline: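 Citrate buffer pH 4.5, Tween-20 0.005%. Enzyme 2 nM, substrate 80 uM, 20 min RT. Stop pH 10. Fluorescence Ex 365/Em 440. AC50 by Hill fit.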
# [2] = target: alpha-glucosidase (Oryza sativa, rice) (UniProt Q653V4); assay: Counterscreen for Glucocerebrosidase Inhibitors: qHTS Assay for Rice alpha-Glucosidase at pH 5.0 (AID 997)
# Outline: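 Endpoint fluorogenic assay at pH 5.0: compounds (0.7 nM to 77 uM) titrated against 4 nM rice enzyme and 400 uM 4-MU-alpha-glucoside for 20 min at room temperature; NaOH/glycine stop, read ex 365/em 440 nm, Hill-fitted AC50.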
# [3] = target: Alpha-galactosidase (Coffea arabica) (UniProt Q42656); assay: Counterscreen for Glucocerebrosidase Inhibitors: qHTS Assay for Coffee Bean alpha-Galactosidase at pH 5.9 (AID 998)
# Sequence of Alpha-galactosidase (Coffea arabica) (Q42656 whole entry, looked up): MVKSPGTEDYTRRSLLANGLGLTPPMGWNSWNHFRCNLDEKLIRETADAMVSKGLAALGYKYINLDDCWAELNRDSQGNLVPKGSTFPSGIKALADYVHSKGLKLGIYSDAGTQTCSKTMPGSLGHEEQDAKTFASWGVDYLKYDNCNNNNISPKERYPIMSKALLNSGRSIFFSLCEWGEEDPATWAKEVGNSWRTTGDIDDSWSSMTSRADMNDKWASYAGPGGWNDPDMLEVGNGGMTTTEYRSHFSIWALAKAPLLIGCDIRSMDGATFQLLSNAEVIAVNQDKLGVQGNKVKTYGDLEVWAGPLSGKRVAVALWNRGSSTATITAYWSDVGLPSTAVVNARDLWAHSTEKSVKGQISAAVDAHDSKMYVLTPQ
# Outline: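 Fluorogenic 4-MU substrate hydrolysis, 80 uM substrate and 2 nM coffee bean alpha-galactosidase, pH 5.9 citrate buffer, 20 min at room temperature, then NaOH/glycine stop. Titration 0.7 nM–77 uM, normalized to no-enzyme and enzyme controls, AC50 via Hill equation.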
# [4] = Validation of Assay for Modulators of Lamin A Splicing (AID 1459; active means well fitted curve in the direction sought with a large enough effect in the signal ratio; the % refers to the signal ratio;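 further: cells exposed to compound for two days before reading; ratio rise marks activators and ratio drop marks inhibitors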)
# Outline: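 S3 HeLa cells stably expressing a lamin A-EGFP splicing minigene and DsRed2 were seeded at 600 cells/well in Opti-MEM with 2% FBS, pin-dosed, and incubated 48 hrs at 37 °C, 5% CO2. Laser-scanning cytometry (488 nm) gave GFP/RFP total intensity ratio.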
# [5] = qHTS Assay for Lipid Storage Modulators (AID 1519; calls by dose curve); settings: Drosophila S3 cells, BODIPY lipid droplet/cell ratio, laser cytometry, cells loaded with oleic acid; for activity change, negative = inhibition: at 57.5 µM (top of the series)
# Outline: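 Cells seeded at 5,000 per well were treated with compounds over a concentration series and loaded with oleic acid (400 uM, as added). Lipid droplet fluorescence (488 nm excitation, 500-530 nm channel) was read by laser-scanning cytometry and normalized to 20 uM Triacsin C.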
# [6] = target: DNA repair nuclease/redox regulator APEX1 (Homo sapiens) (UniProt P27695); assay: qHTS Validation Assay for Inhibitors of the Human Apurinic/apyrimidinic Endonuclease 1 (APE1) (AID 1705;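 further: TAMRA fluorescence gain over two minutes as APE1 cuts a quenched THF abasic duplex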)
# Sequence of DNA repair nuclease/redox regulator APEX1 (Homo sapiens) (P27695 whole entry, looked up): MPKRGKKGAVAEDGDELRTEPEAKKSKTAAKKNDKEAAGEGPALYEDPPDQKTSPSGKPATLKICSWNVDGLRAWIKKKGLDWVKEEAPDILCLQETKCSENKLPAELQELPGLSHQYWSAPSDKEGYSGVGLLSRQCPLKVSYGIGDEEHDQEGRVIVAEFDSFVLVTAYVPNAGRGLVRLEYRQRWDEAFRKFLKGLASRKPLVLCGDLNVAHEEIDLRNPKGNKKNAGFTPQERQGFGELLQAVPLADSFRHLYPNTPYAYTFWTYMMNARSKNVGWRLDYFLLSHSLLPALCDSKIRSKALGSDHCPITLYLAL
# Outline: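 Human APE1 was preincubated with compound for 15 min at room temperature, then 50 nM (final) THF-abasic double-stranded DNA substrate bearing 5'-TAMRA and 3'-BHQ-2 was added. Incision-driven fluorescence rise (ex 525/em 598 nm) was read kinetically.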
# [7] = Counterscreen for APE1 Inhibitors: Fluorescent Dye Displacement Validation Assay (AID 1707)
# Outline: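 Signal: ThO fluorescence (ex 480 nm/em 540 nm) on binding 50 nM dsDNA; displacement by test compound reduces it. Conditions: 250 nM dye, 50 mM Tris-HCl pH7.5, 2 mM MgCl2, 50mM NaCl, 0.01% Tween-20.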
# [8] = qHTS for differential inhibitors of proliferation of Plasmodium falciparum line Dd2 (AID 1882); settings: Potency: Plasmodium falciparum Dd2 proliferation inhibition; further: nearly all actives have a fitted effect of over 65% in size; further: potency means the concentration at half of the fitted maximal effect
# Outline: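 SYBR Green DNA fluorescence (ex 485, em 535 nm) after overnight lysis quantifies parasite growth; compound exposure lasted 72 h at 37 C on infected red cells at 2.5% hematocrit, 0.3% parasitemia (final). Artemisinin 0.29 uM and vehicle wells define normalization.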
# [9] = qHTS for differential inhibitors of proliferation of Plasmodium falciparum line W2 (AID 1883); settings: Potency: Plasmodium falciparum W2 proliferation inhibition;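 further: potency means the concentration at half of the fitted maximal effect; parasites grown with compound for 72 h before lysis and staining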
# [10] = qHTS Assay for Modulators of Human Peripheral Myelin Protein 22 (PMP22) Expression/Activity (AID 1967; active means well fitted curve in the direction sought with a large enough effect in the signal ratio; the % refers to the signal ratio)
# Outline: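 MSC80 mouse Schwann cells stably carrying Pmp22 promoter–green click beetle luciferase plus EF-alpha–red luciferase control were dosed for 24h at 37 °C. Dual-colour luminescence was filter-overlap corrected; %Activity came from green/red ratio versus untreated cells.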
# [11] = target: Endonuclease 4 (Escherichia coli (strain K12)) (UniProt P0A6C1); assay: Counterscreen for APE1 Inhibitors: qHTS Validation Assay for Inhibitors of Endonuclease IV (AID 1708)
# Outline: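 Incision of a double-stranded 50 nM TAMRA/BHQ-2 abasic substrate was followed kinetically (525/598 nm, reads every 60 s) after 15 min enzyme–compound preincubation with 2 nM EndoIV in pH 7.5 Tris buffer with MgCl2, DTT and Tween-20; concentration-response format.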
# [12] = qHTS for differential inhibitors of proliferation of Plasmodium falciparum line 7G8 (AID 1815);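 further: potency means the concentration at half of the fitted maximal effect; parasite growth measured after three days of incubation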
# [13] = qHTS for differential inhibitors of proliferation of Plasmodium falciparum line GB4 (AID 1816); settings: Potency: Plasmodium falciparum GB4 proliferation inhibition;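 further: potency means the concentration at half of the fitted maximal effect; parasite growth measured after 72 h incubation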
# [14] = qHTS for differential inhibitors of proliferation of Plasmodium falciparum line 3D7 (AID 1876); further: potency means the concentration at half of the fitted maximal effect
# [15] = qHTS for differential inhibitors of proliferation of Plasmodium falciparum line D10 (AID 1877);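 further: parasites grown with compound for 72 h before DNA staining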; further: potency means the concentration at half of the fitted maximal effect
# [16] = qHTS for differential inhibitors of proliferation of Plasmodium falciparum line HB3 (AID 1886); settings: Potency: Plasmodium falciparum HB3 proliferation inhibition;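 further: parasites grown with compound for 72 h before SYBR Green readout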; further: potency means the concentration at half of the fitted maximal effect
# [17] = measured here: cell count channel max response
# [18] = measured here: lipid channel max response
Structure (SMILES),outcome [1],outcome [2],outcome [3],outcome [4],"activity change, negative = inhibition [5]","max response [5, 17]","max response [5, 18]",Potency [6],Potency [7],Potency [8],Potency [9],outcome [10],Potency [11],Potency [12],Potency [13],Potency [14],Potency [15],Potency [16]
Clc1cc(I)cc(Cl)c1NC1=NCCN1,inactive,inactive,inactive,inactive,0.0728% (inactive),-25.7%,-24.3%,inactive,inactive,inactive,14.1 µM (active),inactive,,,,,,
CCCN(CCC)[C@@H]1CCc2cccc(O)c2C1,inactive,inactive,inactive,inactive,-3.59% (inactive) and 3.17% (inactive) and -3.25% (inactive),0.992% and 13.8% and 35%,-2.21% and 19.9% and 27.7%,inactive,inactive,8.91 µM (active),2.51 µM (active),,inactive,3.55 µM (active),3.16 µM (active),10 µM (active),10 µM (active),10 µM (active)
CCCN1CC[C@@H]2c3cc(O)ccc3CC[C@@H]21,,,,inactive,1.73% (inactive),47.3%,49.1%,inactive,inactive,inactive,10 µM (active),inactive,,,,inactive,,inactive
COc1ccc(CNC(=O)/C=C/c2ccc3[nH]cc(CCN(C)C)c3c2)cc1,,,,inactive,-4.95% (inactive),-78.1%,-80.1%,inactive,inactive,,8.91 µM (active),,,11.2 µM (active),11.2 µM (active),8.91 µM (active),11.2 µM (active),10 µM (active)
CN1CCC(c2c[nH]c3ccc(O)cc23)CC1,inactive,inactive,inactive,inactive,2.83% (inactive) and 0.677% (inactive),19.5% and 47.8%,24% and 52.3%,inactive,inactive,inactive,8.91 µM (active),inactive,,,,10 µM (active),,
OC1CCCCC1N1CCC(c2ccccc2)CC1 (stereo unspecified),,,,inactive,6.18% (inactive),4.61%,12.5%,,inactive,inactive,10 µM (active),inactive,inactive,,,inactive,inactive,inactive
CC12NC(Cc3ccccc31)c1ccccc12 (stereo unspecified),,,,inactive,-2.09% (inactive),1.93%,-0.147%,inactive,inactive,7.94 µM (active),4.47 µM (active),inactive,inactive,,5.01 µM (active),inactive,inactive,inactive
COC(=O)N1CCN(C(=O)Cc2ccc(Cl)c(Cl)c2)C(CN2CCCC2)C1 (stereo unspecified),,,,inactive,0.712% (inactive),7.98%,7.35%,inactive,inactive,7.94 µM (active),2.82 µM (active),,inactive,12.6 µM (active),10 µM (active),,,
C[N+](C)(C)CC#CCOC(=O)Nc1cccc(Cl)c1,inactive,inactive,inactive,inactive,-0.494% (inactive),-7.08%,-8.94%,inactive,inactive,inactive,12.6 µM (active),inactive,,,,12.6 µM (active),11.2 µM (active),
